From PubChem
A selection: hits, their analogues and other compounds. The true share with any hit is near 7.5%.
FLuc counter: firefly luciferase modulation, counter-screen for miR-21 project; AID 588342; Potency, µM (doses to about 57.5 µM), for inactives: top-dose activity change, negative = inhibition, usual class: inhibitors; P08659; purified FLuc, Km substrates, luminescence inhibition; 6.9% of 360,000 active;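 further: plate controls were vehicle for no effect and reference inhibitor for full effect; nearly all actives have a fitted effect of over 55% in size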
Target sequence (P08659 whole entry, looked up): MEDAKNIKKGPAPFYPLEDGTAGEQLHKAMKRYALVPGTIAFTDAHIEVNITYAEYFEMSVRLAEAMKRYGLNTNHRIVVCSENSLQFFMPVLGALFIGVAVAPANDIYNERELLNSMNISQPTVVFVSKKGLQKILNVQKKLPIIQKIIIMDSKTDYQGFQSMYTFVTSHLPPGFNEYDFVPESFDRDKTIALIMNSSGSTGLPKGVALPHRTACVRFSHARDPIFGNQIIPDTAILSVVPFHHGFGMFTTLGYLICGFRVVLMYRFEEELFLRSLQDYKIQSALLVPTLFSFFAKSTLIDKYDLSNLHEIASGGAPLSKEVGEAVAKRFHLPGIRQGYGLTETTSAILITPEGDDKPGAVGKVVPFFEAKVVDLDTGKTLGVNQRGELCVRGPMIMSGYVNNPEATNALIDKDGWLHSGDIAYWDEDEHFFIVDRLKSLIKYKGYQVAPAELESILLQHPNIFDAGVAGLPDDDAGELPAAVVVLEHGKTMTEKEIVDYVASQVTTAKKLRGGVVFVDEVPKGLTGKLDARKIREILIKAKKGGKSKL
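Purified P. pyralis luciferase, 10 nM final, with Km-level 10 uM D-luciferin and 10 uM ATP in 50 mM Tris acetate pH 7.5, 10 mM Mg acetate, 0.01% Tween-20, 0.05% BSA; 6-point qHTS titration about 60 µM downward; luminescence read.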
Luc counter: Kinase-Glo luciferase inhibition (counter-screen) | Potency, µM (top dose mostly 38.3 µM), for inactives: at the top dose activity change, negative = inhibition, usual class: inhibitors | 0.28% of 200,000 active | Kinase-Glo luciferase, ATP luminescence, 8 min | Q27757; further: on the % scale 0 is the no-effect control and ±100 the full control effect; nearly all actives have a fitted effect of over 60% in size
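Recombinant Kinase-Glo luciferase, 10 uM ATP (linear range), luciferin; imidazole pH 7.2 / KCl / MgCl2 / Tween / BSA buffer; 8 min RT; luminescence.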
ELG1 genotoxic: genotoxicity induction in ELG1-luciferase HEK293T cells | Potency, µM (highest dose often 46 µM), without a hit: at the top dose activity change, positive = activation, hits mostly activators | 1.3% of 330,000 active | HEK293T ELG1-luciferase reporter, luminescence, 16 h; further: % of control where 0% means no effect; nearly all actives have a fitted effect of over 60% in size
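Reporter readout depends on ELG1 protein level, which increases with genetic stress. After 16 hr compound exposure at 37 °C, luciferase activity was quantified using ONE-Glo.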
NPC1 promoter act: activators of NPC1 promoter. AID 485313. Potency, µM (highest dose often 9.22 µM), without a hit: at the highest dose activation, most hits filed as activators. 2.4% of 320,000 active. Huh7 NPC1 promoter luciferase reporter, 24 h; further: % of control where 0% means no effect; nearly all actives have a fitted effect of over 60% in size
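Stably transfected Huh7 (NPC1 promoter→luciferase), 1500 cells/well in Opti-MEM + 10% FBS, 2 h settle, then compound 24 h at 37 °C. Luminescence after 10 min with Amplite reagent.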
Rab9 prom act: Rab9 promoter activation; Huh7 Rab9 promoter-luciferase reporter, luminescence, 24 h; AID 485297; 2.8% of 320,000 active; Potency, µM (highest dose often 9.22 µM), inactives show at the highest dose activation, negative = inhibition, hits mostly activators; further: % of control where 0% means no effect; nearly all actives have a fitted effect of over 60% in size
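Steps: seed 1500 Huh7 Rab9-luc cells per well, rest 2 h at 37 °C; add compound in DMSO; incubate 24 h; add luciferase reagent, 10 min ambient; read luminescence.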
SMN2 splice up: increases expression of the SMN2 splice variant | HEK293 SMN2-luciferase splicing reporter, luminescence, 30-36 h | Potency, µM (series often up to 46.1 µM), for inactives: at the top dose activity change, positive = activation, usual class: activators | 2.8% of 210,000 active; further: % of control where 0% means no effect; nearly all actives have a fitted effect of over 55% in size
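HEK293 cells carry an SMN2 minigene-luciferase reporter in which exon 7 inclusion puts luciferase in frame. Cells were seeded at 2000 cells/well, attached for 10-12 hours, then exposed to compounds for 30-36 hours at 37C before ONE-Glo luminescence.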
Numbers without * were called inactive; u = inconclusive; x = no result given; [ ] = remark or other dose. The call rests on the fitted dose curve; in most records, active means well fitted curve in the direction sought with a large enough effect; inconclusive means small, poorly fitted or top-dose-only effect, or another doubt; inactive means no such curve, though single readings can be large; an effect the other way counts as inactive or inconclusive. Potency means the concentration at half of the fitted maximal effect.

SMILES	FLuc counter	Luc counter	ELG1 genotoxic	NPC1 promoter act	Rab9 prom act	SMN2 splice up
O=C(/C=C/c1cccs1)c1cc(Cl)ccc1O	u	-2%	-3%	5%	-2%	1%
C=C1CCc2c([nH]c3ccc(OCC(C)C)cc23)C1=O	5%	x	-3%	-7%	9%	x
CCCCC(CC)COCC1CO1 (centres undefined)	x	x	x	x	x	0%
COc1cc(/C=C2\SC(=S)N(CC(=O)O)C2=O)ccc1OC(=O)c1ccco1	7.6µM*	x	1%	u	0%	x
Cc1cc(C(=O)O)ccc1NCc1ccncc1	1%	x	1%	-4%	2%	x
COc1ccc(N2C(=O)c3ccccc3NC2c2ccc(OC)c(COc3ccccn3)c2)cc1 (centres undefined)	-2%	4%	u	u	u	13µM*
COc1cccc(C(=O)Nc2cccc(C(C)=O)c2)c1	21µM*	u	u	u	u	x
CC1=CC(C)=Nc2ccc(C)cc2N1	15µM*	-2%	7.1µM*	8%	9%	1%
Cc1c(-c2ccccc2)nnn1-c1ccc(F)cc1F	21µM*	x	u	u	u	x
Fc1ccc(-c2cnn3c(-c4cccs4)ccnc23)cc1	0.76µM*	-11%	7%	4.5µM*	4µM*	3.2µM*
Cc1ccccc1NC1=NC(C)(C)N=C(N)N1	-1%	-7%	0%	9%	3%	0.22µM*
CC(C)=C(C#N)c1nc2ccccc2s1	-14%	2%	0%	-1%	-9%	-4%
Cc1nc2ccc(NC(=O)[C@H](C)N3C(=O)C4CC=CCC4C3=O)cc2s1 (some centres undefined)	x	x	1%	x	x	x
O=C(CSc1nnc(NC(=O)c2ccccc2F)s1)Nc1ccccc1F	2.7µM*	-23%	u	u	3.5µM*	27%
Cc1cccc(-c2nc3cc([N+](=O)[O-])ccc3o2)c1	1.7µM*	-29%	16µM*	3.5µM*	1.6µM*	16µM*
C=CCNC(=O)c1onc(CSc2cc(C)ccc2C)c1C(=O)O	-12%	-1%	-4%	-4%	-3%	32µM*
O=S1(=O)C=C(Sc2nc3ccccc3s2)c2ccccc21	2.7µM*	0%	-45%	-33%	-34%	-108%
COc1ccc(-c2cc3onc(-c4c(Cl)cccc4Cl)c3c(=O)n2C)cc1	u	x	-4%	-1%	1%	x
O=C(O)CCc1ccc(-c2ccc(Cl)cc2)o1	15µM*	-4%	u	8%	2%	-3%
C=CCOC(=O)N[C@@H](CCc1ccccc1)C(C(C)=O)C(C)=O	x	-2%	x	x	x	2%
CC(=O)N1CCc2cc(NC(=O)c3ccc(C)cc3)ccc21	3.8µM*	-2%	u	u	0.56µM*	11µM*
CNC(=O)c1ccsc1NC(=O)c1ccc2c(c1)CCCC2	0.95µM*	-15%	17%	-3%	12%	11µM*
Cc1cc(C)cc(OCC(=O)Nc2ccc(Cl)c(-c3nc4ncccc4o3)c2)c1	-2%	x	x	x	x	-17%
O=C(CN1C(=O)c2cccnc2Oc2ccc(Cl)cc21)Nc1cccc(C(F)(F)F)c1	1%	x	x	x	x	x
O=C(NCC1CCCN(C(=O)c2cscn2)C1)c1ccccc1Cl (centres undefined)	u	-1%	8%	0%	-1%	x
SMILES	FLuc counter	Luc counter	ELG1 genotoxic	NPC1 promoter act	Rab9 prom act	SMN2 splice up
C/C(=N\NC(=O)C1=NNC(=O)C1C)c1cccs1 (centres undefined)	u	10µM*	u	u	4µM*	u
Cc1nc(SCC(N)=O)c([N+](=O)[O-])[nH]1	-2%	6%	-1%	-2%	-6%	13%
CCN(CC)CCCNC(=O)c1ccc2c(c1)N(Cc1c(F)cccc1Cl)C(=O)c1ccccc1S2	-5%	x	x	x	x	-65%
COc1ccc(C(=O)OCc2cc(=O)n3c(C)csc3n2)cc1F	u	x	u	4µM*	2.2µM*	x
COc1ccccc1NS(=O)(=O)c1cccc(C(=O)N/N=C(\C)c2cccnc2)c1	2%	x	1%	-1%	2%	x
COc1ccc(-n2nc(C(=O)NCC(=O)N3CCCC3)c3ccccc3c2=O)cc1Cl	8.5µM*	x	-5%	-2%	11%	x
COc1ccc(C(=O)COC(=O)C(CCSC)NC(=O)COc2ccccc2)cc1 (centres undefined)	u	x	1%	-1%	-4%	x
O=C(O)c1cccc(NC(=O)c2cccc(S(=O)(=O)N3CCc4ccccc43)c2)c1	21µM*	x	5%	14%	3%	x
COc1ccc(C(=O)CN2C(=O)c3ccccc3S2(=O)=O)cc1	13µM*	x	-9%	-32%	u	x
COc1ccc(C(=O)C2CCCN(C(=O)c3noc4c3CCCC4)C2)c(C)c1 (centres undefined)	3%	-5%	-7%	0%	-2%	x
CCN(CC(=O)Nc1ccccc1C(F)(F)F)C(=O)c1oc2ccc(OC)cc2c1C	17µM*	x	u	6%	-2%	x
Cc1ccc(S(=O)(=O)Nc2ccc(NC(=O)/C=C/C(=O)O)cc2)cc1	-2%	-1%	-1%	-3%	-6%	6%
O=C(Nc1ccccn1)c1ccc(Cl)s1	u	x	u	2.2µM*	4µM*	x
Nc1nc2c(c(=O)[nH]1)CN(c1ccc(S(N)(=O)=O)cc1)CN2	x	1%[7.66 µM]	x	x	x	3%[9.22 µM]
Cn1c(CNc2nc3ccccc3n2C)nc2ccccc21	u	-5%	9%	3.5µM*	u	u
CCCCN(CCCC)S(=O)(=O)c1ccc2oc(C(=O)NCc3ccccc3)c(C)c2c1	1%	x	x	x	x	x
Oc1ccc2ccccc2c1C=NCc1ccccc1	11µM*	x	-7%	-3%	11%	x
C/C(=N/Nc1cc(-c2ccccc2)nc(-c2ccccc2)n1)c1ccc(O)cc1	11µM*	-1%	0%	-5%	-3%	x
O=c1[nH]n(-c2ncnc3c2cnn3-c2ccccc2)c(=O)c2ccccc12	13µM*	0%	0%	-3%	5%	-3%
CN(C)c1ccc(CN(Cc2ccco2)C(=O)COc2ccc(F)cc2)cc1	-14%	x	x	x	x	0%
CCOc1ccccc1NS(=O)(=O)c1c(C(=O)OC)sc2cccc(F)c12	-11%	x	x	x	x	x
CC(=O)Nc1nc(C)c(-c2csc(Nc3ccc(O)cc3)n2)s1	u	3%	1%	-7%	-6%	8%
COc1cccc2cc(C(=O)NC3CC4CCC3C4)oc12 (centres undefined)	u	x	5%	-1%	2%	x
COCCNC(=O)c1ccc2c3n(nc2c1)-c1ccc(C)cc1CO3	6.7µM*	x	u	0.71µM*	1.1µM*	x
CC(=C/c1ccco1)/C=N/NC(=O)CSc1nnc(SCc2ccc(C)cc2)s1	2.7µM*	-1%	3%	0%	-4%	-12%
O=C(NCc1ccccc1)Nc1cccn(Cc2cccc(F)c2)c1=O	u	3%	1%	-3%	0%	-27%
